High-throughput results from PubChem BioAssay.
Hits are enriched below; roughly 5.1% of the tested compounds scored in any of these assays.
ROMK primary = modulates human ROMK potassium channel activity. P48048. Tet-inducible ROMK, thallium flux fluorescence; actives lie on both sides. B-score at 10 µM. hit rate 2% among 130,000. AID 1918;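 active means signal ratio slope over the read window, or its plate-corrected B-score, at least 3 SD from the plate mean, either direction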;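 further: B-score of the F/F0 ratio slope over 7 to 12 s after thallium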
Cl transport mod = modulates chloride dependent transport by human KCC2. AID 1456. Q9H2X9. KCC2 cells, thallium flux FluoZin-2 fluorescence. B-score of Tl+ flux slope (higher = more flux/activation; lower = inhibition) at 10 µM. hit rate 2.2% among 190,000;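 active means thallium flux slope and its plate-corrected score both differing from the plate sample mean at a set confidence after two filtering rounds, in either direction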;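 further: slope of fluorescence scaled to starting intensity during 10 to 20 s after thallium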
S1P3 antagonist = antagonists of human S1P3 receptor. AID 485. CHO S1P3 NFAT-BLA reporter, FRET fluorescence, antagonist mode. Q99500. inhibition, % at 4.98 µM. hit rate 0.27% among 170,000;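 active means inhibition above the plate cutoff, the mean inhibition of test wells on that plate plus 3 SD, cut at about 28% in these data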;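 further: cells challenged with S1P at its EC80 of 0.8 µM; blue over green emission ratio from cleaved BLA substrate after 4 h stimulation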
Target sequence (Q99500 whole entry, looked up): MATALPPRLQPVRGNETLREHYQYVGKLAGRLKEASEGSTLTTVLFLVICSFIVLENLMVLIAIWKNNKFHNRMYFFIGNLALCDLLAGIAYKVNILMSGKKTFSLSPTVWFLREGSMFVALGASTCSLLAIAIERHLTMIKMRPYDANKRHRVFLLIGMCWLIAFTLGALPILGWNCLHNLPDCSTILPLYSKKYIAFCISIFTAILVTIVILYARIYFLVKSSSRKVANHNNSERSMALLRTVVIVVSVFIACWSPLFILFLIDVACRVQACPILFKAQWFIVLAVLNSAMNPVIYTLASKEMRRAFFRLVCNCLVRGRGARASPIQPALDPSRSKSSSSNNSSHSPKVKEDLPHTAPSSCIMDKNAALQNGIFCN
S1P4 ag = human S1P4 receptor agonism; hit rate 0.35% among 220,000; activation, % at 4.98 µM; O95977; S1P4-expressing cell line, agonist reporter assay; in the data active means activation above about 11%
Target sequence (O95977 whole entry, looked up): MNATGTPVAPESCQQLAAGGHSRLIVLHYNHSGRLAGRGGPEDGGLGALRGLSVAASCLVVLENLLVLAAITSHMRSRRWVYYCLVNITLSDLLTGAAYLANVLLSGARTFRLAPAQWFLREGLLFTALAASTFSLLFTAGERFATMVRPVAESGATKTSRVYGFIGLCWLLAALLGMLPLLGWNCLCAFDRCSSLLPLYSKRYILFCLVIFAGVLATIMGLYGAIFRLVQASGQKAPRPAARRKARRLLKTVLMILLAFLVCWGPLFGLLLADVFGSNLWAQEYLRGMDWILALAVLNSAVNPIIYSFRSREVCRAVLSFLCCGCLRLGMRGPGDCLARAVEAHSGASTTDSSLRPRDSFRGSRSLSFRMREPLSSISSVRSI
RAM inhibit = blocks the yeast RAM network; AID 868; hit rate 1.8% among 190,000; inhibition, % at 50 µM; S. cerevisiae dse1pr::URA3 reporter, 5-FOA growth OD615, 2 d; analog-sensitive cbk1-as2 kinase mutant strain;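 active means inhibition above a set limit, 3 SD over mean compound inhibition, cut at about 8.4% in these data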;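 further: inhibition rescues growth on 5-FOA so higher OD means more RAM inhibition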
S1P4 antag = blocks the human S1P4 receptor. S1P4-expressing cells, antagonist mode, reporter read-out. inhibition, % at 4.98 µM. hit rate 0.26% among 220,000. O95977; in the data active means inhibition above about 29%
Of the large screens only hits and unclear results are named; the others gave an inactive call.

COc1ccc(NC(=O)C2CC(=O)N/C(=N/NC(=O)c3ccc(Cl)cc3)S2)cc1 (centres undefined)	none (no result: RAM inhibit)
COc1ccc2c(C(=O)CCl)c[nH]c2c1	none (no result: ROMK primary, RAM inhibit)
O=C(COC(=O)c1ccc(CNS(=O)(=O)c2ccc(F)c(Cl)c2)cc1)NCC1CCCCC1	RAM inhibit 9.0 (no result: ROMK primary)
CCn1c(SCc2cccc(F)c2)nc2c(c1=O)SCC2	none
Cc1oc(-c2ccccc2)nc1CS(=O)CC(=O)O (centres undefined)	Cl transport mod 2.9 (no result: ROMK primary, S1P3 antagonist)
O=C(c1ccc(CS(=O)(=O)c2c(Cl)cccc2Cl)o1)N1CCCC1	none (no result: ROMK primary)
CN(C)CCNc1oc(COc2ccc(-c3ccccc3)cc2)nc1C#N	none (no result: ROMK primary)
O=C(Nc1ccc(Cl)cc1)c1csc(-c2ccccc2)n1	RAM inhibit 9.7 (no result: ROMK primary, Cl transport mod, S1P3 antagonist)
O=C(Cc1csc(Nc2nc(=S)[nH]c3ccccc23)n1)NCc1cccc(Cl)c1	none (no result: ROMK primary, Cl transport mod, S1P3 antagonist)
c1ccc(COc2ccccc2CNc2nn[nH]n2)cc1	none (no result: ROMK primary)
O=[N+]([O-])c1ccc(CN2C=NS(=O)(=O)c3ccccc32)cc1	none
COc1ccc(N(C(=O)Cc2cccs2)C(C(=O)NC2CCCCC2)c2cccn2C)cc1OC (centres undefined)	ROMK primary -3.9 (no result: S1P3 antagonist)
Cc1cc2nnc(SCC(=O)N3C(C)CCCC3C)n2c(N)n1 (centres undefined)	none (no result: ROMK primary, Cl transport mod)
COc1ccccc1N1CCN(C(c2cccs2)C(C)NC(=O)c2ccncc2)CC1 (centres undefined)	none (no result: RAM inhibit)
O=C(COc1ccccc1)NNC(=S)NC(=O)c1ccc(Cl)cc1Cl	Cl transport mod 21.7 (no result: ROMK primary, S1P3 antagonist)
COc1ccc(CN=C2NC(=O)CC(C(=O)Nc3ccc(Cl)cc3)S2)cc1 (centres undefined)	RAM inhibit 9.2
O=C(c1cncs1)N1CCCC(CNS(=O)(=O)c2cccs2)C1 (centres undefined)	none
O=C(COC(=O)Cc1ccc(Cl)cc1Cl)Nc1ccc(OC(F)F)cc1	RAM inhibit 10
Brc1cc2c(cc1Cn1c(-c3cncs3)nc3ccccc31)OCO2	RAM inhibit 10 (no result: ROMK primary, Cl transport mod)
NS(=O)(=O)c1ccc(NC(=O)COC(=O)COc2ccc(Br)cc2)cc1	none (no result: ROMK primary, RAM inhibit)
COc1ccc(N2CCN(c3oc(COc4ccccc4)nc3C#N)CC2)cc1	RAM inhibit 10.3 (no result: ROMK primary, S1P3 antagonist)
O=C(COC(=O)CCC1CCCC1)Nc1ccc(Cl)cc1F	none (no result: ROMK primary)
N#Cc1nc(-c2ccc(OCc3ccccc3)cc2)oc1N1CCC(C(N)=O)CC1	RAM inhibit 8.6 (no result: Cl transport mod)
CCOC(=O)c1cc(-c2ccc3c(c2)OCCO3)nc2c1c(C)nn2CCC#N	RAM inhibit 9.0 (no result: ROMK primary)
COc1cc2cc(CN(CCc3ccccc3C)C(=S)NCCCN(C)C)c(=O)[nH]c2cc1OC	none
Nc1c(Nc2ccccc2)c2ccccc2oc1=O	RAM inhibit 9.8
N#CCCn1cc(/C=N/NC(N)=S)c(-c2ccccc2)n1	none
CC(=O)Nc1ccc(NC(=O)c2ccc(NS(=O)(=O)c3cc(C(C)(C)C)cc(C)c3C)cc2)cc1	RAM inhibit 10
C#CC(=O)N(c1cccc(OC)c1)C(C(=O)NC1CCCC1)c1cccs1 (centres undefined)	S1P4 antag 30 (no result: ROMK primary, S1P3 antagonist)
Cc1onc(-c2c(Cl)cccc2Cl)c1NC(=O)NC1CCSC1 (centres undefined)	none (no result: RAM inhibit)
COc1ccc(C(=O)NC(C)c2nnc(SCC(=O)Nc3nc4ccccc4s3)n2C)cc1 (centres undefined)	Cl transport mod -4.6
COc1ccc(S(=O)(=O)N2CCOCC2)cc1NC(=O)CCc1c[nH]c2ccccc12	none
O=C(NCC1CCCO1)C(c1ccc(N2CCOCC2)cc1)N(C(=O)Cn1nnc2ccccc21)c1ccccc1F (centres undefined)	none
CC(NC(=O)C(C)(C)C)C(c1cccs1)N1CCOCC1 (centres undefined)	none (no result: ROMK primary, RAM inhibit)
COc1ccc(C(=O)CSc2nnc(C(CO)NC(=O)c3ccc(OC)cc3)n2C)cc1 (centres undefined)	RAM inhibit 11
CCCCC1=CC2=C(c3ccco3)C(=O)C(C)(OC(=O)c3ccc(OC)cc3)C(=O)C2=CN1c1ccccc1 (centres undefined)	none (no result: ROMK primary, S1P3 antagonist, S1P4 ag, RAM inhibit, S1P4 antag)
CCOC(=O)COc1ccc2c(C#N)c3ccccn3c2c1	none
CC(C)Oc1cccc(C(=O)NC(=S)Nc2ccccc2)c1	Cl transport mod 45.6 (no result: ROMK primary)
COc1cccc(/C=N/n2c(-c3ccco3)nc3ccccc3c2=O)c1OC	none
Cc1cccc(-n2c(-c3csc(C(C)C)c3)n[nH]c2=S)c1	Cl transport mod 7.58 (no result: S1P3 antagonist)
COc1cccc(CNC(=S)NC2CCCC2)c1	none
Cn1ncc2cc(NC(=S)NC(=O)c3ccccc3)ccc21	Cl transport mod 4.2 (no result: ROMK primary, S1P3 antagonist)
COc1ccc(-c2csc(NC(=O)COC(=O)c3ccco3)n2)cc1	none
COc1cc(-c2nc3c(c(C)nn3-c3ccccc3)c3cc(OC)c(OC)cc23)ccc1O	RAM inhibit 8.9 (no result: ROMK primary, S1P3 antagonist)
COc1cc(/C=C/C(=O)NCCn2c(C)cc3ccccc32)cc(OC)c1OC	RAM inhibit 9.7
CN(C[C@H](Cc1ccccc1)N(C[C@H](c1ccccc1)N(CCc1ccccc1)N=O)N=O)N=O	RAM inhibit 8.8 (no result: ROMK primary)
CC(C)CCN1CCN(Cc2nc3c(s2)CCCC3)CC1CCO (centres undefined)	none
CCOC(=O)N1CCN(C(=O)Cc2ccc(-n3c(=O)[nH]c4ccccc4c3=O)cc2)CC1	none (no result: Cl transport mod)
O=C(/C=C/c1ccccc1)Nc1cccc(S(=O)(=O)Nc2ccccc2F)c1	RAM inhibit 9.3
O=C(Cc1ccc(Cl)cc1Cl)Nc1cccc(S(=O)(=O)Nc2ccccc2F)c1	RAM inhibit 8.8 (no result: ROMK primary)
O=C(CSc1nc2cccnc2n1Cc1ccccc1)NC1CCCCC1	none (no result: S1P3 antagonist)
Cc1sc2nc(SCC(=O)C(C)(C)C)n(Cc3ccco3)c(=O)c2c1C	none (no result: ROMK primary, S1P3 antagonist)
CN1C(=O)c2cccc(NC(=O)CCc3ccccc3)c2C1=O	S1P3 antagonist 92.4 (no result: ROMK primary)
Cc1ccc(N(CC(N)=O)C2SC(=O)N(Cc3ccccc3)C2=O)cc1 (centres undefined)	RAM inhibit 9.4 (no result: Cl transport mod)
Cc1cccc(C(=O)NC(=S)NNC(=O)COc2ccc(Cl)cc2)c1	ROMK primary 3.31, Cl transport mod 47
CCc1nc(SCc2ccc(F)cc2)[nH]c(=O)c1C#N	none (no result: ROMK primary, S1P3 antagonist)
CCn1c(=O)c(C(=O)NNS(=O)(=O)c2ccc(C)cc2)c(O)c2ccccc21	none
Cc1ccc(C(=O)CC(=O)COc2ccc(Cl)cc2)cc1	Cl transport mod 20.6 (no result: ROMK primary)
Cc1ccccc1NC(=O)C(c1ccccc1)C1CCCC1 (centres undefined)	none (no result: ROMK primary)
O=C1/C(=C/c2cccnc2)CCC/C1=C\c1cccnc1	ROMK primary -4.6
N#CNC(=Nc1ccc(Cl)cc1)Oc1ccccc1	none (no result: RAM inhibit)
O=C(NC(=S)Nc1ccccc1)c1cc(-c2ccccc2)nc2ccccc12	Cl transport mod 18 (no result: ROMK primary, S1P3 antagonist)
Cc1cc(C)n(-c2nc3ccccc3nc2N2CCCCCC2)n1	none
CCCCCCNC(=O)C(C#N)c1nc2ccccc2nc1N1CCOCC1 (centres undefined)	RAM inhibit 9.7 (no result: ROMK primary, Cl transport mod)
COc1ccc(N(CC(=O)NCc2ccccc2C)S(=O)(=O)c2ccccc2[N+](=O)[O-])c(OC)c1	none
